For the assay, the system named is MDA-MB-468 breast. The assay can be described thus: NCI-60 one-dose screen, 48 h (100 = growth as untreated, 0 = no growth, -100 = all killed). As to conditions: 10 µM unless noted.

Where “and” joins values, the source holds several entries; their conditions need not be identical. Equal entries are not always repeated. The panel holds about 83,000 compounds, 20% with a hit somewhere; the sample as a whole holds those more often.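 The endpoint reported here, percent growth, reads 100 for growth as untreated, 0 for no net growth and -100 for all cells dead.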 A number with no mark means an inactive call. Calls of active or inactive are those of the source. How the source made its calls: active means growth percent below 10; inactive means the rest.

As to `CCN1CCN(c2ccc(Nc3ncnc4c3nnn4CCc3cc(OC)cc(OC)c3)cc2)CC1`, the growth is 76.1%. On to `COC(=O)c1c(C)nc(C)c2c1C(=O)C(Br)=C(NCc1ccccc1)C2=O`, for which the growth is -21.3% (active). With `CCOc1c(B(O)O)cccc1-c1nc2ccc3[nH]ncc3c2c2c1CCCC2` the figure was 51.1%; with `CNCCCn1c2c(c3ccc([N+](=O)[O-])cc3c1=O)C(=O)c1cc(OC)cnc1-2`, -39.5% (active); with `COc1cc(-c2nn(-c3ccc(NC(=O)NCCNS(=O)(=O)c4ccc(F)cc4)cc3)cc2-c2ccncc2)ccc1Cl`, -27% (active). Then `COc1ccc(-c2cn3ccnc3c(-c3ccc4ncn(C5CCCCC5)c4c3)n2)cc1`, with 2.59% (active); and `O=S(=O)(Oc1ccc(-c2nnc(Nc3ccccc3)s2)cc1)C(F)(F)C(F)(F)C(F)(F)C(F)(F)C(F)(F)C(F)(F)F`, with 99.8%; and `C#CC[C@@H]1C[C@]2(C)[C@H]3CC=C4[C@H]5CC(C)(C)CC[C@]5(C(=O)NCCCCN)CC[C@@]4(C)[C@]3(C)CC[C@H]2C(C)(C)[C@H]1OC(C)=O`, with -39.7% (active). Then `COc1cc2c(cc1-c1c(C)noc1C)ncc1nc(C3CCCCC3)n([C@H](C)COC(F)F)c12`, with 38.5%; and `COc1ccc(OC)c(Cn2cc3c(c2-c2ccccc2)CCc2cnoc2-3)c1`, with 29.7%; and `CC(C)N=C(N)/N=C(\N)Nc1ccc2ccc3ccccc3c2c1`, with -91.1% (active). For `Cn1cc(-c2noc(C(=O)c3cn(C)c4ncccc34)n2)c2ccccc21`, the growth is -9.42% (active). With `CCOC(=O)C1=C(c2ccccc2)N=C2N(c3ccccc3)N=C(C(C)=O)N2C1c1ccc(Br)cc1` (stereo not drawn) the figure was 99.3%; with `CS(=O)(=O)N1CCN(Cc2cc3nc(-c4cccc5[nH]ncc45)nc(N4CCOCC4)c3s2)CC1` (tested in a mixture with another compound), -47.9% (active); with `O=C(CCCCCCNC(=O)C(O)(O)C(F)(F)F)Nc1ncc(-c2ccc(Br)cc2)s1`, -35.8% (active). Then `CNC(=O)c1[nH]cc(-c2ccccc2)c1-c1cc(OC)c2c(c1OC)OCO2`, with 100%; and `CCCCCc1c(C)[nH]c(/C=c2\[nH]/c(=C3/C=c4ccccc4=N3)cc2OC)c1C`, with -63.8% (active). Then `O=c1[nH]c2cc(Cl)ccc2n1C1CCN(c2ccc3nnc(Cl)n3n2)CC1`, with 85.3%. In the case of `COc1ccc(-c2nc3c(c(-c4ccccc4)nn3-c3ccccc3)c(-c3ccc(N4CCOCC4)cc3)c2C#N)cc1`, the growth is 97.8%. Turning to `CCC1CCCCN1C(=S)N/N=C(\C)c1ccccn1` (stereo not drawn), the growth was -2.96% (active). For `Nc1nc(N)nc(N2CCCCC2)n1`, the growth was 124%.

As to `CCOC(=O)c1cnn(-c2ccc(S(N)(=O)=O)cc2)c1N`, the growth was 94.7%. On to `O=C1[C@H]2Cc3c([nH]c4ccccc34)[C@H](c3ccc(Br)cc3)N2C(=O)CN1C1CCN(CC2CCCCC2)CC1`, for which the growth was 80.1%. Regarding `O=C(CSc1nc(-c2ccccc2)[nH]c1S(=O)(=O)c1ccccc1)NC1CC1`, the growth is 4.04% (active). With `S=C(Sc1ccc(Cl)cc1)Sc1ccc(Cl)cc1` the figure was -37.6% (active); with `Nc1cccc2c1CN(C1CCC(=O)NC1=O)C2=O` (stereo not drawn), 84%. As to `NS(=O)(=O)Oc1ccc(NC(=O)C23CC4CC(CC(C4)C2)C3)cc1Cl`, the growth was 103%. With `O=C(/C=C(O)/C=C/c1cccc2[nH]ccc12)/C=C/c1cccc2[nH]ccc12` the figure was 67.8%; with `N#CCc1ccc([N+](=O)[O-])cc1`, 96.8%. Then `CCOC(=O)c1c(C)nc2c(c1N)/C(=C/c1ccc[nH]1)C(=O)N2Cc1ccc(C(F)(F)F)cc1`, with 58.7%; and `[2H]C1([2H])CCN(C(=O)C2CC2)c2cc(NS(=O)(=O)c3ccc(-c4cccc(C(N)=O)c4)cc3)ccc21`, with -5.25% (active).

On to `CC1C(/C=N/Nc2ccccc2)C(C#N)(C#N)C1(C#N)C#N` (stereo not drawn), for which the growth is 91.3%. With `O=C(O)c1ccc(-n2cc(/C=N/Nc3ccc(Cl)cc3)c(-c3ccc(F)c(F)c3)n2)cc1` the figure was 83.2%. Then `Clc1ccccc1-c1nc(Nc2nc3ccccc3s2)nc(C(Cl)(Cl)Cl)n1`, with -24.6% (active); and `CC(Sc1nc2ccccc2c(=O)n1CCc1ccc(S(N)(=O)=O)cc1)C(=O)Nc1ccc(Cl)cc1` (stereo not drawn), with 84%; and `CC(C)(C)c1ccc(O)c(-c2ccccc2)c1`, with 140%.

As to `COc1cc(/C=C2\COc3ccc(O)c(O)c3C2=O)cc(OC)c1`, the growth is -0.854% (active). Then `CCCCCCC1(C)NCCO1` (stereo not drawn), with 103%. For `COc1cccc(C(=O)OCCn2nc3c4c(cccc42)C(=O)c2ccccc2-3)c1O`, the growth is 24.9%. Then `S=C1NCc2cncnc2N1`, with 99.7%. As for `O=C1[C@@H](OS(=O)(=O)CC(F)(F)F)[C@H](c2ccc(F)cn2)N1c1cc2c3ccccc3ccc2c2ccccc12`, the growth was 89.4%. Then `Clc1nc(Cl)c2ncn(CCOCCn3cnc4c(Cl)nc(Cl)nc43)c2n1`, with -72.3% (active); and `CCCCCCCCCCCC[n+]1ccc(CCCCCCCCC)cc1`, with -53.8% (active); and `C=C(C[C@](O)(C(=O)/C=C/c1ccc(Cl)cc1)C(=O)OC)c1ccccc1`, with 69.5%. `COc1cc(/C=C/C(=O)c2ccc(NC(=O)COc3cccc4cccnc34)cc2)cc(OC)c1OC`: the growth is 75.6%.

With `O=C(CC12CC3CC(CC(C3)C1)C2)NCCOCCOCCNC(=O)c1cc2c(o1)C(=O)c1ccccc1C2=O`, the growth is -60.7% (active). `NC(=O)c1cccc(C#CCNC[C@H]2C[C@@H](n3ccc4c(Cl)ncnc43)[C@H](O)[C@@H]2O)c1`: the growth is 95.9%. Then `O=C(O)C1CCCN1C(=O)OCc1ccccc1` (stereo not drawn), with 115%.

On to `Fc1ccc(-c2nc(C(Cl)Cl)nc3cc(-c4ccccc4)nn23)cc1`, for which the growth was -52.7% (active). Then `O=C(Nc1ccc(Cl)c(Cl)c1)Nc1ccc(Cl)c([N+](=O)[O-])c1`, with -19% (active). Then `Oc1ccc2ccccc2c1N=Nc1ccccn1`, with -28.6% (active); and `CN(C)CCN(C)CC(C)(C)C(=O)/C=C/c1ccc(Cl)cc1`, with -46.2% (active); and `O=C1Nc2ccccc2/C1=C\c1nc(-c2ccccc2F)n2ccccc12`, with 8.76% (active). Then `COc1ccc(C2C=C(c3ccc(Cl)c(Cl)c3)N=C3SC(C)=CN32)cc1OC` (stereo not drawn), with 53.1%; and `COc1ccc(/C=C2\CCCC3=C2NC(N)=NC3c2ccc(OC)cc2)cc1` (stereo not drawn), with -5.61% (active); and `CC1=CC(=C(c2ccc(N)cc2)c2ccc(N)cc2)C=CC1=N`, with -13.6% (active) and -1.34% (active). Consider `OC(c1cc2cc(Cl)c(Cl)cc2c2cc(C(F)(F)F)ccc12)C1CCCCN1` (stereo not drawn), for which the growth was -92.2% (active).

Take `Cn1cc(C(=O)NCCC(=N)N)cc1NC(=O)CN=C(N)N`: the growth was 96.7%.

For the molecule `COc1ccc2nc3c(cc2c1)C(=O)CC(c1ccccc1)C3` (stereo not drawn), the growth was 68.3%.

Take `Cc1ccc(C)c2c1CCC2C(C)C` (stereo not drawn): the growth is 106%.

For the molecule `Cc1cccc(-c2nc(N(C)c3ccc4ncsc4c3)c3ccccc3n2)n1`, the growth is 51%. For the molecule `NC(=O)c1c(NC(=S)Nc2ccc(OC(F)(F)F)cc2)sc2c1CCC1(C2)OCCO1`, the growth is 94.7%. Take `COc1cc2c(cc1OC)C(=O)OC2`: the growth was 97.1%. With `Cc1nc2sc(C(=O)Nc3ccccc3)c(N)c2cc1C(=O)c1ccc(C(F)(F)F)cc1` the figure was 107%.

For `COc1ccc(-c2nnc(/N=C3/C(=O)Nc4ccc(Br)cc43)o2)cc1`, the growth was 90.7%. Consider `Clc1ccc2c(NCCNc3nc(N4CCCCC4)nc4ccccc34)ccnc2c1`, for which the growth was -31.7% (active). Regarding `COc1cc(-c2nc(Nc3nc4ccccc4s3)[nH]c(=O)c2C#N)cc(OC)c1O`, the growth was 105%.

In the case of `COC(=O)c1cccc([N+](=O)[O-])c1`, the growth was 105%. `c1ccc(CCNc2c3ccccc3nc3ccccc23)cc1`: the growth was -11.4% (active). Then `CCc1ccc(-c2ccc(COc3ccc(CC4SC(=O)NC4=O)cc3)cc2)cc1` (stereo not drawn), with 35.3%; and `O=[N+]([O-])c1ccccc1/C=N\Nc1ccccc1`, with 66.3% and 89.3%. With `CCCSc1nc(Nc2ccc(/C(C)=N\NC(N)=S)cc2)c(C#N)c(-c2ccccc2)n1`, the growth is 66.5%. For the molecule `CCOC(=O)Nc1ccc2c(c1)/C(=N\NC(N)=S)c1ccccc1-2`, the growth is 55.3% and 75.3%.

Consider `C[C@H](NC(=O)c1c(N)nn2cccnc12)c1cc2cccc(C#Cc3cnn(C)c3)c2c(=O)n1-c1ccccc1`, for which the growth was -21.2% (active). On to `COc1cc(C2CC(c3cccc(Nc4ccnc5cc(Cl)ccc45)c3)=NN2c2ccc(Cl)cc2)cc(OC)c1OC` (stereo not drawn), for which the growth was 74.4%. With `COC(=O)C12C3C(=O)N(c4ccc(OC)cc4)C(=O)C3C(c3cn(-c4ccccc4)nc3C)N1[C@H](c1cn(-c3ccccc3)nc1C)[C@@H]1C(=O)N(c3ccc(OC)cc3)C(=O)[C@@H]12` (stereo partly drawn) the figure was 97.4%; with `C=CCn1c(SCC(=O)Nc2ccc(C(=O)/C=C/c3ccc(Cl)cc3)cc2)nnc1-c1ccccc1`, 101%. For the molecule `COc1cc2c(-c3cc4c(cc3CNCCc3ccc5c(c3)OCO5)OCO4)cccc2c(OC)c1O`, the growth was -8.75% (active). For `CC(=O)Oc1cc(OC(C)=O)c2ccccc2c1OC(C)=O`, the growth is 72.7%. `c1ncc2[nH]cnc2n1`: the growth was 96%.

As to `O=C(CCCCCCNC(=O)C(O)(O)C(F)(F)F)Nc1ncc(-c2ccccc2)s1`, the growth is -25% (active). With `CC(=O)N1Cc2ccccc2C(C)Cc2cc(Cl)ccc21` (stereo not drawn) the figure was 113%; with `COc1ccc(CSc2nc3cc(OC)c(OC)cc3c(=O)n2-c2ccc(OC)cc2OC)cc1`, 74.3%.

The record behind these values is PubChem BioAssay (NCI).
